Compound activity from PubChem.
Tg IFNy HTS: T. gondii growth inhibition under IFN-gamma; hit rate 3.8% among 69,000; activity change, negative = inhibition, % (test concentration not listed); AID 1259416; Toxoplasma gondii growth in IFN-gamma-treated host cells; stronger effect = lower value; in the data active = activity change below about -70%, passing the limit was not always enough;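 note: host cells are HeLa cells infected with Toxoplasma gondii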
* hit, by the source's call; ! = repeats disagree. The entries come from a sample that favours hits as a whole.

SMILES	Tg IFNy HTS
CCn1c(=O)c(-c2nc(-c3ccc(OC)cc3)no2)c(O)c2ccc(F)cc21	13
CCN1CCC2(CC1)OC(=O)C(C)=C2C(=O)NCC(C)c1ccccc1 (stereo not drawn)	-12
COc1ccc(Cc2n[nH]c(=O)o2)cc1OC	-41
CC1CCN(S(=O)(=O)c2ccc3c(c2)CCC(=O)N3CC(=O)Nc2ccc3c(c2)OCCO3)CC1	-88*
CCOC(=O)c1nc(Nc2cc(Cl)ccc2C)c2ccccc2n1	12
O=C(O)c1ccccc1CN1CCCN(c2nc3ccccc3s2)CC1	-1
Cc1ncc(-c2ccncc2C)c(C2CCC(CNC(=O)c3oc(C)nc3C)CC2)n1 (stereo not drawn)	-32
COc1ccc(-c2cnc3c(-c4cccc5ncccc45)cnn3c2)cc1	-23
CC(=O)[C@H]1CCC2C3CC=C4C[C@@H](O)CC[C@]4(C)C3CC[C@@]21C (stereo partly drawn)	11
CC(=O)Nc1ccc(S(=O)(=O)Oc2ccc(Cl)c3cccnc23)cc1	-15
CCOc1ccc(C(=O)CC(SCc2ccc(Cl)cc2)C(=O)O)cc1 (stereo not drawn)	-22
CCS(=O)(=O)N1CCC2(CC1)CN[C@@H](CO)c1[nH]c3cc(OC)ccc3c12	11
COc1ccc2[nH]c(C)c(C(=O)NCc3cc(Cl)c4c(c3)OCCCO4)c2c1	-85*
COc1cc2cc(CNc3ccc(N4CCN(C)CC4)cc3)c(=O)[nH]c2cc1OC	-18
CCOc1ccccc1-c1nc(Cn2ccn3nc(-c4cccs4)cc3c2=O)c(C)o1	-87*
CN1c2ccc(C3=CCCCC3)cc2[C@@H]2[C@@H](CCN2C(=O)c2ccccc2F)[C@@H]1CO	-76*
CCN(CCCNC(=O)CCC1Nc2c3ccccc3nc(=S)n2C1=O)c1ccccc1 (stereo not drawn)	8
O=C(Cn1c(=O)cc(C(=O)N2CCCCC2)c2ccccc21)Nc1cc(F)ccc1F	-5
CCNC(=O)c1[nH]nc(-c2cc(Cl)c(O)cc2O)c1-c1ccc(OC)cc1	-46
CC(C)(C)c1ccc(-c2noc(CSc3n[nH]c(=O)n3Cc3ccco3)n2)cc1	-63
CCN1CCN(C(=O)c2coc(COc3ccc4c(c3)OCO4)n2)C(C)C1=O (stereo not drawn)	41
COC(=O)Cn1c(-c2ccccc2)cn2c3c(=O)n(C)c(=O)n(C)c3nc12	-8
O=C(c1cn[nH]n1)N1CCC2(CC1)CCN(c1ccccc1)C2=O	-4
CCN1c2cc(C)ccc2-n2cccc2C12CCN(C(=O)Nc1ccc(OC)cc1OC)CC2	-72*
CCc1oc(C(=O)N(C)CC2OCCc3ccccc32)cc1CN1CCCC1 (stereo not drawn)	0
SMILES	Tg IFNy HTS
COCC(=O)N1CCOCC2(CCN(Cc3nccs3)C2)C1 (stereo not drawn)	-39
O=C(c1c(F)cccc1F)N1CCOC(c2ccc(Cl)cc2)C1 (stereo not drawn)	-79*
COC(=O)c1ccccc1NC(=O)c1nc(Nc2ccc(Cl)cc2)c2ccccc2n1	-67
COCCNc1c(C(=O)OC)c(=O)[nH]c2ccc(F)cc12	35
C[C@@H]1CN([C@@H](C)CO)S(=O)(=O)c2ccc(-c3cccc(C#N)c3)cc2O[C@@H]1CN(C)C(=O)c1ccccc1	-63
CCOC(=O)N1CCC2(CC1)OC(=O)C(C)=C2C(=O)NC1CCCC1	56
CN(C)Cc1c(C(=O)NCCOc2ccc(C(=O)NO)cc2)oc2ccccc12	-74*
COc1ccc(-c2nc(C)c(CCNC(=O)c3ccc(C(F)(F)F)cc3)s2)cc1	170
O=C1c2cccc3cccc(c23)C(=O)N1Cc1ccco1	-27
O=C1CCC(=O)N1CN1CCC(CCCC2CCN(CN3C(=O)CCC3=O)CC2)CC1	27
CCC(C(=O)NCc1cc(Cl)c2c(c1)OCCCO2)n1nc(C)cc1C (stereo not drawn)	10
COc1ccccc1Cn1ncc2c1CCCC2NC(=O)c1cc(-c2cccs2)no1 (stereo not drawn)	-77*
CO[C@@H]1CN(C)C(=O)c2cc(NC(=O)c3cccc(F)c3)ccc2OC[C@@H](C)N(C)C[C@H]1C	3
Cc1ccc(C)c(NC(=O)Cn2ncc3c(N4CCOCC4)ncnc32)c1	113
c1ccc(CNc2cc(-c3ccc4ncsc4c3)c3cc[nH]c3n2)nc1	145
CCOc1nc(N2CCOCC2)nc(N)c1S(=O)(=O)c1ccc(Cl)cc1	-41
CCn1c(C2CCCN(C(=O)c3nc4ccccc4s3)C2)nn(C)c1=O (stereo not drawn)	-3
O=C(Nc1cc(C(F)(F)F)ccc1N1CCCCC1)c1ccncc1	16
CCN(CC)C(=O)CN1CCC(Cc2cc(NC3CCCC3)nc(C)n2)CC1	-17
Cc1ccc2cccc(N3C(=O)Nc4ccccc4N3O)c2n1	181
O=c1[nH]c2cc(C(F)(F)F)cc(Br)c2[nH]c1=O	-64
COC[C@H]1CCCN1Cc1ccc(C(=O)Nc2cnn(C)c2)cc1	3
O=C(O)c1ccccc1CN1CCCC(Cn2ccnc2)C1 (stereo not drawn)	1
C[C@H](CO)N1C[C@H](C)[C@H](CN(C)C(=O)C2CCCCC2)OCCCC[C@H](C)Oc2ccc(NS(=O)(=O)c3ccccc3)cc2C1=O	-102*
